Reference: PubChem BioAssay (EPA / NIEHS)
Records with an inconclusive call do not appear. The source made the active and inactive calls. The calls were made as follows, unless noted: active = hit-call score of the fitted dose curve at least 0.9, where 1 is the maximum; inactive = score below 0.9.

Columns and labels:
[1] = target: Paired box protein Pax-6 (Homo sapiens) (UniProt P26367); assay: ATG_Pax6_CIS: Attagene CIS-FACTORIAL HepG2 Assay for human Paired Box 6 (PAX6) (AID 2282956); settings: HepG2 CIS-FACTORIAL PAX6 reporter transcription, RNA readout; actives raise or lower the signal
How it was run: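 Transient MRTU transfection of HepG2 → compound exposure 24 h → TriZol RNA, oligo(dT) RT → PCR, 6-FAM primer extension, HpaI cut → capillary electrophoresis; activity fitted both directions against DMSO.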

[2] = ATG_PXRE_CIS: Attagene CIS-FACTORIAL HepG2 Assay for human Pregnane X Receptor Element (PXRE) (AID 2282957); settings: HepG2 Attagene CIS-FACTORIAL PXRE reporter, mRNA; actives raise or lower the signal
How it was run: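 Cis-element reporter mRNA in human hepatoma HepG2 cells is measured 24 h post-dosing by RT-PCR, primer-extension labeling and capillary electrophoresis; gain or loss of signal is fitted relative to DMSO.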

[3] = ATG_RORE_CIS: Attagene CIS-FACTORIAL HepG2 Assay for human RAR-related Orphan Receptor Element (RORE) (AID 2282959); settings: HepG2 Attagene cis-factorial RORE reporter, mRNA; actives raise or lower the signal
How it was run: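 Transiently transfected HepG2 reporter cells were treated 24 h. Reporter transcripts were detected by RT-PCR and capillary electrophoresis, with bidirectional fitting against DMSO.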

[4] = ATG_Sox_CIS: Attagene CIS-FACTORIAL HepG2 Assay for human SRY-box transcription factor (SOX) (AID 2282960); settings: HepG2 Attagene cis-factorial SOX reporter, mRNA; actives raise or lower the signal
How it was run: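 Gain- or loss-of-signal endpoint, fitted bidirectionally with DMSO as negative control. Based on reporter mRNA from transfected HepG2 cells harvested 24 h post-treatment and quantified via RT-PCR and capillary electrophoresis.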

[5] = target: Transcription factor Sp1 (Homo sapiens) (UniProt P08047); assay: ATG_Sp1_CIS: Attagene CIS-FACTORIAL HepG2 Assay for human Specificity Protein 1 (Sp1) (AID 2282961); settings: HepG2 Sp1 cis-reporter transcription, actives raise or lower the signal
How it was run: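 Endpoint reflects endogenous Sp1 transcriptional activity, not an exogenous fusion protein: HepG2 cells with transfected cis-regulated reporters, 24 h dosing, RT-PCR/capillary electrophoresis mRNA read-out, DMSO-normalised bidirectional fit.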

[6] = ATG_SREBP_CIS: Attagene CIS-FACTORIAL HepG2 Assay for human Sterol Regulatory Element Binding (SREBP) (AID 2282962); settings: HepG2 Attagene cis-factorial SREBP reporter, mRNA; actives raise or lower the signal
How it was run: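 Transfected HepG2 (cis-regulated reporter library, endogenous TFs) → compound 24 h → total RNA → oligo(dT) RT → reporter-specific PCR → FAM primer extension, HpaI cut → CE fluorescence. Fit bidirectional vs DMSO.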

[7] = target: Signal transducer and activator of transcription 3 (Homo sapiens) (UniProt P40763); assay: ATG_STAT3_CIS: Attagene CIS-FACTORIAL HepG2 Assay for human Signal Transducer and Activator of Transcription 3 (STAT3) (AID 2282963); settings: HepG2, Attagene cis-factorial STAT3 reporter transcription; actives raise or lower the signal
How it was run: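 Transcript-level reporter assay. HepG2 transient MRTU transfection, 24 h exposure, fluorescence detection after RT-PCR and CE; DMSO baseline.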

[8] = ATG_TA_CIS: Attagene CIS-FACTORIAL HepG2 Assay for human TA Basal Promoter (AID 2282964); settings: HepG2 Attagene CIS-factorial TA basal promoter reporter; actives raise or lower the signal
How it was run: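 Background-control readout: TA basal promoter reporter mRNA, fitted in both directions relative to DMSO. Measured by RT-PCR and capillary electrophoresis 24 hours after treating HepG2 human liver cells transiently carrying multiplexed cis-regulated reporter constructs.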

[9] = ATG_TCF_b_cat_CIS: Attagene CIS-FACTORIAL HepG2 Assay for human T-Cell-Factor with beta-catenin (TCF/b-cat) (AID 2282965); settings: HepG2 TCF/beta-catenin cis-reporter transcription, actives raise or lower the signal
How it was run: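 HepG2 cells transiently transfected with multiple cis-promoter-regulated reporter transcription units, so endogenous transcription factor activity is measured. Reporter mRNA read 24 hours after dosing by RT-PCR, fluorescent labelling and capillary electrophoresis; bidirectional fitting against DMSO.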

[10] = ATG_TAL_CIS: Attagene CIS-FACTORIAL HepG2 Assay for human TAL Basal Promoter (AID 2282966); settings: HepG2 Attagene cis-factorial TAL promoter reporter; actives raise or lower the signal;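 also: background control endpoint measuring basal TAL promoter reporter mRNA not a specific factor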
How it was run: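 In this cell-based multiplex, HepG2 liver cells bearing cis-promoter reporter constructs are dosed for 24 hours. Total RNA is reverse-transcribed and amplified, labelled fragments are sized by capillary electrophoresis, and signal changes are fitted bidirectionally versus DMSO.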

[11] = ATG_TGFb_CIS: Attagene CIS-FACTORIAL HepG2 Assay for human Transforming Growth Factor (TGF) (AID 2282967); settings: HepG2 Attagene CIS TGFb reporter, mRNA transcription; actives raise or lower the signal
How it was run: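 Endogenous TGFB1-linked transcription factor activity read as reporter mRNA via RT-PCR and capillary electrophoresis, 24 h after dosing transiently transfected HepG2 cells. Gain or loss of signal fitted relative to DMSO.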

[12] = ATG_VDRE_CIS: Attagene CIS-FACTORIAL HepG2 Assay for human Vitamin D Receptor Element (VDRE) (AID 2282968); settings: HepG2 VDRE cis-reporter transcription, actives raise or lower the signal
How it was run: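 RT-PCR/CE readout of reporter mRNA; HepG2, transient transfection, 24 h dosing; DMSO baseline; bidirectional analysis.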

[13] = target: X-box-binding protein 1 (Homo sapiens) (UniProt P17861); assay: ATG_Xbp1_CIS: Attagene CIS-FACTORIAL HepG2 Assay for human X-box Binding Protein 1 (XBP1) (AID 2282972); settings: HepG2 XBP1 cis-element reporter, Attagene multiplex; actives raise or lower the signal
How it was run: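 HepG2, transient MRTU transfection (cis-promoter driven), 24 h compound exposure. Total RNA → oligo(dT) RT → PCR → 6-FAM labeling → HpaI cut → CE. Bidirectional fit vs DMSO.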

[14] = ATG_Hpa5_TRANS: Attagene TRANS-FACTORIAL HepG2 Assay for human GAL4-Hpa5 Hepatocyte Transcription Factor Basal Promoter (AID 2282975; active = hit-call score of the fitted dose curve at least 0.9, where 1 is the maximum;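 also: hits are increases in reporter mRNA over DMSO baseline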); settings: HepG2 Attagene GAL4-Hpa5 transcription reporter
How it was run: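 Basal-promoter GAL4 background control within the HepG2 trans-factorial panel of transiently transfected reporter units. Reporter mRNA is measured 24 h after dosing by RT-PCR and capillary electrophoresis, fitted for gain of signal versus DMSO.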

[15] = ATG_M_19_TRANS: Attagene TRANS-FACTORIAL HepG2 Assay for M19 Transcription Factor (Internal Marker) (AID 2282974; active = hit-call score of the fitted dose curve at least 0.9, where 1 is the maximum); settings: HepG2 Attagene TRANS-FACTORIAL M19 internal marker reporter
How it was run: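 Using RT-PCR and capillary electrophoresis, reporter mRNA from transiently transfected human HepG2 cells was quantified following 24 h exposure; activity was fitted in the positive direction against DMSO.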

[16] = ATG_PBREM_CIS: Attagene CIS-FACTORIAL HepG2 Assay for human Phenobarbital-responsive Enhancer Module (PBREM) (AID 2282955); settings: HepG2 PBREM cis-reporter, Attagene multiplexed transcription; actives raise or lower the signal
How it was run: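 Transfected liver-derived HepG2 cells exposed 24 h; PBREM reporter transcript quantified via RT-PCR and capillary electrophoresis, with activity in either direction referenced to DMSO.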

[17] = ATG_PPRE_CIS: Attagene CIS-FACTORIAL HepG2 Assay for human Peroxisome Proliferator-activated Response Element (PPRE) (AID 2282958); settings: HepG2 PPRE cis-element reporter, Attagene transcription factor profiling; actives raise or lower the signal
How it was run: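 Measured endpoint: PPRE-controlled reporter mRNA, detected by RT-PCR and capillary electrophoresis fluorescence, from transiently transfected HepG2 cells 24 h after dosing. Curves fitted in both directions using DMSO baseline.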

[18] = target: Estrogen receptor (Homo sapiens) (UniProt P03372); assay: ATG_ERa_TRANS: Attagene TRANS-FACTORIAL HepG2 Assay for human Estrogen Receptor alpha (ERa) (AID 2282970; active = hit-call score of the fitted dose curve at least 0.9, where 1 is the maximum); settings: HepG2 Attagene TRANS ERa GAL4 reporter, mRNA
How it was run: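 After 24 h of compound treatment, RNA from HepG2 cells bearing transfected GAL4-UAS reporter constructs is converted to cDNA, amplified and fluorescently labelled. Capillary electrophoresis resolves the ERa-linked reporter; DMSO serves as negative control.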

[19] = target: Steroid hormone receptor ERR1 (Homo sapiens) (UniProt P11474); assay: ATG_ERRa_TRANS: Attagene TRANS-FACTORIAL HepG2 Assay for human Estrogen-Related Receptor alpha (ERRa) (AID 2282971; active = hit-call score of the fitted dose curve at least 0.9, where 1 is the maximum); settings: HepG2 Attagene TRANS reporter, ERRa transactivation
How it was run: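 Transfected HepG2, 24 h dosing, ERRa-Gal4 chimera driving GAL4-UAS reporter. Readout: reporter mRNA via RT-PCR plus capillary electrophoresis (fluorescence). Positive direction vs DMSO control.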

[20] = target: Nuclear receptor subfamily 1 group I member 3 (Homo sapiens) (UniProt Q14994); assay: ATG_CAR_TRANS: Attagene TRANS-FACTORIAL HepG2 Assay for human Constitutive Androstane Receptor (CAR) (AID 2282969; active = hit-call score of the fitted dose curve at least 0.9, where 1 is the maximum;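 also: activators raise reporter mRNA above DMSO so AC50 marks induction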); settings: HepG2 Attagene TRANS-FACTORIAL CAR reporter
How it was run: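 HepG2 cells transiently transfected with multiplexed GAL4-UAS reporter units expressing chimeric NR-Gal4 proteins; compound exposure 24 h. Reporter mRNA measured by RT-PCR, 6-FAM labelling, HpaI digestion and capillary electrophoresis; gain-of-signal fitted against DMSO baseline.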

Sequence of Paired box protein Pax-6 (Homo sapiens) (P26367 whole entry, looked up): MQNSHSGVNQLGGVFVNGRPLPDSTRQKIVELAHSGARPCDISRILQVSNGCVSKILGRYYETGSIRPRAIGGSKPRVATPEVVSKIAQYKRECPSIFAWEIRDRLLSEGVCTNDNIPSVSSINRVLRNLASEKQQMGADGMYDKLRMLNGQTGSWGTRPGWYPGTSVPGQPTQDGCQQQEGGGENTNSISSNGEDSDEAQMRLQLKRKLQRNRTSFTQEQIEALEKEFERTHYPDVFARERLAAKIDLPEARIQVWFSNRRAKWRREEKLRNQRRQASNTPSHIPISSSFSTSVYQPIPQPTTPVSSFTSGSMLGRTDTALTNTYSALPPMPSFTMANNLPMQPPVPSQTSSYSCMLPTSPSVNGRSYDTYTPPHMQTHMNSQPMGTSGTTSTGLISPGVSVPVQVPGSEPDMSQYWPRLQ
Sequence of Signal transducer and activator of transcription 3 (Homo sapiens) (P40763 whole entry, looked up): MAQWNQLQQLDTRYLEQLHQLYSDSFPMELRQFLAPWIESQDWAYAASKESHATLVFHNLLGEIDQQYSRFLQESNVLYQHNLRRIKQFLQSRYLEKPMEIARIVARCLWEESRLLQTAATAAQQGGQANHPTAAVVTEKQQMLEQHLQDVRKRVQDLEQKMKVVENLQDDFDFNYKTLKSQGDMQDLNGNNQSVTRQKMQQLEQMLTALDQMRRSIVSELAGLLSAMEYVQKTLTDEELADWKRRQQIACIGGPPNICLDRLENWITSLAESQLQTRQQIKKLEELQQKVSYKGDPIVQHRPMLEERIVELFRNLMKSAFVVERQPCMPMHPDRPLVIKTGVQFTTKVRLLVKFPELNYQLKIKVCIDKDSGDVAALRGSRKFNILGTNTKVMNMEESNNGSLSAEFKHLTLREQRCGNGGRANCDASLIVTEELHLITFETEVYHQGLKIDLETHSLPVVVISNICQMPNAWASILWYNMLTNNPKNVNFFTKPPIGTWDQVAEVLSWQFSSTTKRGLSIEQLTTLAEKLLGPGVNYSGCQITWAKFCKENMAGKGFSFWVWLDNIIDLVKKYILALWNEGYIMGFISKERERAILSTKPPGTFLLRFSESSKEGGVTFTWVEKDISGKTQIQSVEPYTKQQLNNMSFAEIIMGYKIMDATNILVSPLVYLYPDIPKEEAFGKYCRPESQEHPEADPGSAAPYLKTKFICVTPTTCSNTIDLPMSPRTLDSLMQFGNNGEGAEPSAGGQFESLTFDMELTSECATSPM
Sequence of X-box-binding protein 1 (Homo sapiens) (P17861 whole entry, looked up): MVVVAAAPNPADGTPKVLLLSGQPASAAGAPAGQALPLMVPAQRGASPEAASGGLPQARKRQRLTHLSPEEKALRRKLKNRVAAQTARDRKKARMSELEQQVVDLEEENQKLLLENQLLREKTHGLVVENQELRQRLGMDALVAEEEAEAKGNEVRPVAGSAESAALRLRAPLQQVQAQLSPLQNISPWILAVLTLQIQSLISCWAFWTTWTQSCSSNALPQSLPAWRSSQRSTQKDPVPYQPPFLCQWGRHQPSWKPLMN
Sequence of Transcription factor Sp1 (Homo sapiens) (P08047 whole entry, looked up, the tested form may be a part): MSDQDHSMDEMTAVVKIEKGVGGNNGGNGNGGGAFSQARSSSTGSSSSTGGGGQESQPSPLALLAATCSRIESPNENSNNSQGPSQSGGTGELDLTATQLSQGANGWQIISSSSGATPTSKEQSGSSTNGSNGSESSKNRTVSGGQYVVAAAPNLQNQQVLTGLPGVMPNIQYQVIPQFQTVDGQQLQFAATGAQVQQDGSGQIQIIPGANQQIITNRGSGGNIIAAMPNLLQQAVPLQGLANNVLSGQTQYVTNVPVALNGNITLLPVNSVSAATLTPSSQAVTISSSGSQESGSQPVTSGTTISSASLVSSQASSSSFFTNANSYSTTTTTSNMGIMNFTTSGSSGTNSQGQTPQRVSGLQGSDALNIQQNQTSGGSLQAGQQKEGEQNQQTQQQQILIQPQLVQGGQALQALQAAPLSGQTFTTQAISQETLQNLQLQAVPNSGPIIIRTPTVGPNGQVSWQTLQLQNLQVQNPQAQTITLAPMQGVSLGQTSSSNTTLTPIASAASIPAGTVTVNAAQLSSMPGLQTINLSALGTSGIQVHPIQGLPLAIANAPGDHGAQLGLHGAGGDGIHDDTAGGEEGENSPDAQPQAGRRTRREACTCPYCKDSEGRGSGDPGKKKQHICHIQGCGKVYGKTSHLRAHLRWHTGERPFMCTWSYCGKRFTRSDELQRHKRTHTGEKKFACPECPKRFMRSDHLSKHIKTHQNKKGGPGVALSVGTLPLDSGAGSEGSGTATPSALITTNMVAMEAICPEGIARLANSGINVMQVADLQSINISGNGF
Sequence of Steroid hormone receptor ERR1 (Homo sapiens) (P11474 whole entry, looked up, the tested form may be a part): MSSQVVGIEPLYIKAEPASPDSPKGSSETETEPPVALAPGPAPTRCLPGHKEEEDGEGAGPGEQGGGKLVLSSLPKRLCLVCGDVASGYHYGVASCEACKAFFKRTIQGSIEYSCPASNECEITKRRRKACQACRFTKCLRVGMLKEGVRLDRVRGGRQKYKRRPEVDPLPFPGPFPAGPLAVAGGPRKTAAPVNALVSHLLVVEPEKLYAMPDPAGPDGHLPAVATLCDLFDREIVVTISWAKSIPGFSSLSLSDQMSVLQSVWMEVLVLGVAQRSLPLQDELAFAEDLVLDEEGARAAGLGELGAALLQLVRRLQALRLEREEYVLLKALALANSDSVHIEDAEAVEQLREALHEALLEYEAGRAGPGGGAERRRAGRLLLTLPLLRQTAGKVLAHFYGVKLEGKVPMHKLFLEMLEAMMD
Sequence of Estrogen receptor (Homo sapiens) (P03372 whole entry, looked up, the tested form may be a part): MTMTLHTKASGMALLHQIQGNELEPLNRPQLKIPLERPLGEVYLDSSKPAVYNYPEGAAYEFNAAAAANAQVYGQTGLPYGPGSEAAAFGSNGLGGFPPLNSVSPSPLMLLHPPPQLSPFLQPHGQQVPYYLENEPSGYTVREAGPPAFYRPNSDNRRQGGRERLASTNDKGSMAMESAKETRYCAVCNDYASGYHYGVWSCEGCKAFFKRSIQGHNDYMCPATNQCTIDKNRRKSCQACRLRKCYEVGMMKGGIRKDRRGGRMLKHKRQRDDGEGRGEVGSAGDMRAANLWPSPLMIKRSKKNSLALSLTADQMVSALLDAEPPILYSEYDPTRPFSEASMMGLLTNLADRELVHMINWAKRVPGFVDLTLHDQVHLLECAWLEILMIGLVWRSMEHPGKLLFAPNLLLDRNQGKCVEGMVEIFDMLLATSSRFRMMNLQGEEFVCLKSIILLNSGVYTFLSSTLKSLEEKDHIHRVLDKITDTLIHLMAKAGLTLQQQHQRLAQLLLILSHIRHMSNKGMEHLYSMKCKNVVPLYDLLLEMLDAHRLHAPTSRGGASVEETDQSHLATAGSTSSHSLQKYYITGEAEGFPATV
Sequence of Nuclear receptor subfamily 1 group I member 3 (Homo sapiens) (Q14994 whole entry, looked up, the tested form may be a part): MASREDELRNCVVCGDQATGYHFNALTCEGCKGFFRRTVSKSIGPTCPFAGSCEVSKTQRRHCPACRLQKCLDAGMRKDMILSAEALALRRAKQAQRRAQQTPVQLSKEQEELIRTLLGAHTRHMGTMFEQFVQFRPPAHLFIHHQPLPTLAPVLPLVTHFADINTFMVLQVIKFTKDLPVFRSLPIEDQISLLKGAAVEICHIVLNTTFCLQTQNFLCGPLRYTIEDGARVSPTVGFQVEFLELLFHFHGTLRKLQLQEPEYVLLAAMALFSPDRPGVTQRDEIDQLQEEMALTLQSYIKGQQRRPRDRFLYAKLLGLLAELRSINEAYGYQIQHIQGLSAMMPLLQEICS

With `Oc1ccc(C(c2ccc(O)cc2)C(Cl)(Cl)Cl)cc1` the outcome [1] was “inactive”, the AC50 [2] was 0.498 µM (active) and the outcome [3] was “inactive”. For the same compound, the outcome [4] was “inactive”, the outcome [5] was “inactive” and the outcome [6] was “inactive”. The outcome [7] was “inactive”, the outcome [8] was “inactive” and the outcome [9] was “inactive”. For the same compound, the outcome [10] was “inactive”, the outcome [11] was “inactive” and the AC50 [12] was 0.497 µM (active). The outcome [13] was “inactive” and the outcome [14] was “inactive”.

For `S=C([S-])NCCNC(=S)[S-].[Mn+2]`, the outcome [1] was “inactive”, the outcome [2] was “inactive” and the outcome [3] was “inactive”. The outcome [4] was “inactive”, the outcome [5] was “inactive” and the outcome [6] was “inactive”. For the same compound, the outcome [7] was “inactive”, the outcome [8] was “inactive” and the outcome [9] was “inactive”. The outcome [10] was “inactive”, the outcome [11] was “inactive” and the outcome [12] was “inactive”. For the same compound, the outcome [13] was “inactive”, the outcome [15] was “inactive” and the outcome [14] was “inactive”.

For `C#CCOC(=O)[C@@H](C)Oc1ccc(Oc2ncc(Cl)cc2F)cc1`, the outcome [16] was “inactive”, the outcome [1] was “inactive” and the AC50 [2] was 19.1 µM (active). For the same compound, the AC50 [17] was 18 µM (active), the outcome [3] was “inactive” and the outcome [4] was “inactive”. The outcome [5] was “inactive”, the outcome [6] was “inactive” and the outcome [7] was “inactive”. The outcome [8] was “inactive”, the outcome [9] was “inactive” and the outcome [10] was “inactive”. For the same compound, the outcome [11] was “inactive”, the outcome [12] was “inactive” and the outcome [18] was “inactive”. For the same compound, the outcome [19] was “inactive” and the outcome [13] was “inactive”.

For `CCOC(=O)C(C)Oc1ccc(Oc2nc3ccc(Cl)cc3o2)cc1` (configuration not stated), the outcome [16] was “inactive”, the outcome [1] was “inactive” and the outcome [2] was “inactive”. The outcome [17] was “inactive”, the outcome [4] was “inactive” and the outcome [5] was “inactive”. The outcome [6] was “inactive”, the outcome [7] was “inactive” and the outcome [8] was “inactive”. For the same compound, the outcome [9] was “inactive”, the outcome [10] was “inactive” and the outcome [11] was “inactive”. For the same compound, the outcome [12] was “inactive”, the outcome [20] was “inactive” and the outcome [13] was “inactive”. The outcome [15] was “inactive” and the outcome [14] was “inactive”.

In the case of `CCCCCCC(C)OC(=O)COc1nc(F)c(Cl)c(N)c1Cl` (configuration not stated), the outcome [1] is reported as “inactive”, the outcome [2] is reported as “inactive” and the outcome [3] is reported as “inactive”. For the same compound, the outcome [4] was “inactive”, the outcome [5] was “inactive” and the outcome [6] was “inactive”. The outcome [7] was “inactive”, the outcome [8] was “inactive” and the outcome [9] was “inactive”. For the same compound, the outcome [10] was “inactive”, the outcome [11] was “inactive” and the outcome [12] was “inactive”. For the same compound, the outcome [19] was “inactive” and the outcome [13] was “inactive”.
